Source: PubChem BioAssay (EPA / NIEHS)
Active and inactive are the calls of the source. The calls were made as follows: active = hit-call score of the fitted dose curve at least 0.9, where 1 is the maximum; inactive = score below 0.9.

Assays:
[1] = read-out: Cyclin D1 (CCND1), CCND1 (gene 595); assay: LTEA_HepaRG_CCND1: Life Technologies and Expression Analysis (LTEA) Assay for Cyclin D1 (CCND1) using HepaRG (AID 2283451); conditions: mRNA level, 48 h; actives raise or lower the signal;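 as to AC50: TaqMan qRT-PCR transcript level normalised to ACTB GAPDH and POLR2A housekeeping genes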
In short: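 Differentiated HepaRG cells exposed 48 h in serum-free induction medium to eight half-log concentrations from 100 uM top, 0.5% DMSO, duplicates. CCND1 mRNA measured by Fluidigm TaqMan qRT-PCR, normalised to ACTB, GAPDH, POLR2A; bidirectional fit.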

[2] = read-out: catalase (CAT), CAT (gene 847); assay: LTEA_HepaRG_CAT: Life Technologies and Expression Analysis (LTEA) Assay for catalase (CAT) using HepaRG (AID 2283452); conditions: mRNA level, 48 h; actives raise or lower the signal;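 as to AC50: TaqMan qRT-PCR signal normalized to ACTB GAPDH and POLR2A housekeeping genes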
In short: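 Differentiated HepaRG cells in serum-free induction medium were dosed 48 h in duplicate, eight half-log concentrations from 100 uM in 0.5% DMSO. Transcript measured by TaqMan qRT-PCR, normalised to ACTB/GAPDH/POLR2A, fitted bidirectionally against DMSO.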

[3] = read-out: flavin-containing dimethylaniline monooxygenases 3 (FMO3), FMO3 (gene 2328); assay: LTEA_HepaRG_FMO3: Life Technologies and Expression Analysis (LTEA) Assay for flavin-containing dimethylaniline monooxygenases 3 (FMO3) using HepaRG (AID 2283453); conditions: mRNA level, 48 h; actives raise or lower the signal
In short: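 Differentiated HepaRG cells in serum-free induction medium, exposed 48 h in duplicate to 8 half-log concentrations up to 100 uM in 0.5% DMSO. FMO3 mRNA by qRT-PCR, normalized to ACTB, GAPDH, POLR2A; bidirectional fit vs DMSO.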

[4] = read-out: Cytochrome P450 (CYP1A1), CYP1A1 (gene 1543); assay: LTEA_HepaRG_CYP1A1: Life Technologies and Expression Analysis (LTEA) Assay for Cytochrome P450 (CYP1A1) using HepaRG (AID 2283454); conditions: mRNA level, 48 h; actives raise or lower the signal
In short: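 Differentiated human HepaRG cells, after 48 h plating, exposed in duplicate for 48 h in serum-free induction medium to 8 half-log concentrations up to 100 uM in 0.5% DMSO. CYP1A1 mRNA by qRT-PCR, normalized to ACTB/GAPDH/POLR2A; bidirectional fit versus DMSO.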

[5] = read-out: CFLAR gene, CFLAR (gene 8837); assay: LTEA_HepaRG_CFLAR: Life Technologies and Expression Analysis (LTEA) Assay for CFLAR gene using HepaRG (AID 2283455); conditions: mRNA level, 48 h; actives raise or lower the signal
In short: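 HepaRG cells were plated for 48 h, switched to serum-free induction medium, then exposed in duplicate for 48 h to 8 concentrations (top 100 uM, half-log steps, 0.5% DMSO). CFLAR mRNA was measured by qRT-PCR, normalized to ACTB, GAPDH and POLR2A.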

[6] = read-out: Forkhead box O1 (FOXO1), FOXO1 (gene 2308); assay: LTEA_HepaRG_FOXO1: Life Technologies and Expression Analysis (LTEA) Assay for Forkhead box O1 (FOXO1) using HepaRG (AID 2283456); conditions: mRNA level, 48 h; actives raise or lower the signal
In short: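 Differentiated human HepaRG cells in serum-free induction medium were exposed in duplicate for 48 h to eight half-log concentrations (top 100 uM, 0.5% DMSO). FOXO1 mRNA was measured by TaqMan qRT-PCR, normalised to ACTB, GAPDH and POLR2A, and fitted bidirectionally against DMSO.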

[7] = read-out: growth arrest and DNA damage 45 (GADD45A), GADD45A (gene 1647); assay: LTEA_HepaRG_GADD45A: Life Technologies and Expression Analysis (LTEA) Assay for growth arrest and DNA damage 45 (GADD45A) using HepaRG (AID 2283458); conditions: mRNA level, 48 h; actives raise or lower the signal
In short: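 Cells plated and cultured 48 h, switched to serum-free induction medium, then dosed for 48 h (100 uM top, half-log dilutions, 0.5% DMSO). RNA was isolated and transcript measured by Fluidigm qRT-PCR.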

[8] = read-out: ABC Transporter (ABCB1), ABCB1 (gene 5243); assay: LTEA_HepaRG_ABCB1: Life Technologies and Expression Analysis (LTEA) Assay for ABC Transporter (ABCB1) using HepaRG (AID 2283460); conditions: mRNA level, 48 h; actives raise or lower the signal
In short: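 Differentiated human HepaRG cells, plated 48 h then switched to serum-free induction medium, were exposed in duplicate to eight half-log concentrations up to 100 uM in 0.5% DMSO for 48 h. ABCB1 mRNA was measured by TaqMan qRT-PCR, normalized to ACTB/GAPDH/POLR2A.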

[9] = read-out: Forkhead box O3 (FOXO3), FOXO3 (gene 2309); assay: LTEA_HepaRG_FOXO3: Life Technologies and Expression Analysis (LTEA) Assay for Forkhead box O3 (FOXO3) using HepaRG (AID 2283459); conditions: mRNA level, 48 h; actives raise or lower the signal
In short: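 Differentiated human HepaRG cells in serum-free induction medium were exposed in duplicate for 48 h to eight half-log concentrations up to 100 uM in 0.5% DMSO. FOXO3 mRNA was quantified by qRT-PCR, normalized to ACTB, GAPDH and POLR2A, with bidirectional fitting versus DMSO.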

[10] = CEETOX_H295R_TESTO: CeeTox H295R High-throughput Steroidogenesis Assay for Testosterone (TESTO) (AID 2283457); conditions: actives raise or lower the signal;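 as to AC50: cells exposed to chemicals for 48 h before medium collection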
Procedure: CEETOX_H295R is a cell-based, multiplexed-readout assay that uses H295R, a human adrenal gland cell line, with measurements taken at 48 hours after chemical dosing in a 96-well plate.CEETOX_H295R_TESTO is one of 23 assay component(s) measured or calculated from the CEETOX_H295R assay. It is designed to make measurements of hormone induction, a form of inducible reporter, as detected with […] by HPLC-MS-MS technology.Data from the assay component CEETOX_H295R_TESTO was analyzed into 1 assay endpoint. This assay endpoint, CEETOX_H295R_TESTO, was analyzed with bidirectional fitting relative to DMSO as the negative control and baseline of activity. Using a type of inducible reporter, gain or loss-of-signal activity using HPLC-MS-MS was used to understand synthesis of Testosterone in H295R cell line at 48hr of chemical exposure. To generalize the intended target to other relatable targets, this assay endpoint is annotated to the steroid hormone intended target family, where the subfamily is androgens.
Cell culture and media preparation procedures were conducted in accordance with OECD Test No. 456 guidelines, with minor modifications. H295R cells (ATCC CRL-2128) were expanded for 5 passages and frozen in batches in liquid nitrogen. Prior to the steroidogenesis assay, H295R cells were thawed and passed at least 4 times. The maximum passage was 10. Cells were maintained in a 1:1 mixture of DMEM/F12 supplemented with 5ml/L ITS+ Premix (BD Bioscience) and 12.5 ml/L Nu-Serum (BD Bioscience). After seeding cells into 96-well plates at 50-60% confluency, cells were allowed to adhere overnight. […] Test chemicals were incubated for 48 hours, then the medium was removed and split into 2 vials containing approximately 75uL each, and stored at -80 C prior to hormone analysis. For steroid quantification, media samples were shipped to OpAns, LLC (Durham, NC) on dry ice, and samples were thawed to room temperature prior to liquid-liquid extraction. Steroid hormones were extracted from media samples using methyl tertbutyl ether (MTBE). An extra derivatization with dansyl chloride was included for estrogen (estrone and estradiol) detection only. Steroid hormones were separated by HPLC, eluted using a reverse phase C18 gradient with electrospray positive ionization, followed by quantification by tandem mass spectrometry (MS/MS). Data were acquired on a MassHunter Workstation Acquisition version B03.01 (Agilent Technologies, Inc.) and processed using MassHunter Quantitative Analysis for QQQ. Accuracy was determined for each hormone analyte from 3 standards to determine upper and lower limits of quantification (ULOQ and LLOQ, respectively) using a 7-point standard curve. Precision and accuracy of the extraction and quantification methods were calculated as the percent relative standard deviation (%RSD) of the spiked standards and percent spiked standard recovered, respectively. […] Test medium was removed following chemical exposure, and cell viability was evaluated in the same wells by MTT. MTT procedures were as follows: after removal of test medium, 500 uL of 0.5 mg/ml of 3-[4,5-dimethylthiazol-2-y]2,5-diphenyltetrazoliumbromide solution was added to the cells. Following a 4-hour incubation at 37 C and 5% CO2 to allow formazan-crystal formation, the MTT solution was removed and blue formazan salt crystals were solubilized using 500uL anhydrous isopropanol with shaking for 20 minutes. Absorbance was read at 570 and 650nm using a Packard Fusion microplate reader. Background correction of absorbance units was used to determine percent change relative to controls. […] When a test chemical reduced cell viability to 20% - 70%, the test chemical was diluted 10-fold and re-evaluated, but if cell viability was <20%, then the test chemical was diluted 100-fold and re-evaluated. Test chemical dilutions were made until cell viability was >/=70%. MTT assays were also conducted for duplicates of all concentrations of chemicals tested in concentration-response studies. […]

Measured: AC50

O=[N+]([O-])C(CO)(CO)CO
active: [4] 25.3 µM
inactive: [1] | [2] | [3] | [5] | [6] | [7] | [8]

OC[C@@H](O)[C@@H](O)[C@H](O)[C@H](O)CO
inactive: [1] | [2] | [3] | [4] | [5] | [6] | [7] | [9] | [8]

CN1CCCC1=O
inactive: [1] | [2] | [3] | [5] | [6] | [7] | [9] | [8]
active: [4] 50 µM

C=CCc1ccc(O)c(OC)c1
inactive: [1] | [2] | [3] | [4] | [5] | [6] | [7] | [9] | [8]

CCCCc1ccc2c(n1)[C@@H](c1ccc(OC)cc1C[C@H](C)C(=O)O)[C@H](C(=O)O)[C@H]2c1ccc2c(c1)OCO2
inactive: [1] | [2] | [3] | [5] | [6] | [7] | [9] | [8]
active: [4] 71.7 µM

O=C(O)Cc1ccccc1Nc1c(Cl)cccc1Cl
inactive: [1] | [2] | [3] | [5] | [6] | [7] | [9]
active: [4] 76.4 µM | [8] 6.67 µM

COc1cc(-c2nc(NC(=O)c3cc4cc(C)cc(C)c4n3CC(=O)O)sc2CCC2CCCCC2)c(OC)cc1Cl
active: [1] 18.4 µM | [2] 7.6 µM | [3] 8.16 µM | [5] 19.8 µM | [6] 42.2 µM | [7] 15.2 µM | [9] 20.6 µM | [8] 11.4 µM
inactive: [4]

Cc1cccc(C)c1O
inactive: [1] | [2] | [3] | [5] | [6] | [7] | [9] | [8]
active: [4] 50 µM

CN1CCN(Cc2cc(-c3ccc4[nH]c(=O)oc4c3)co2)[C@@H](c2ccc(F)cc2)C1
active: [1] 82.5 µM | [2] 81.7 µM | [4] 61.3 µM | [6] 82.2 µM
inactive: [3] | [5] | [7] | [9] | [8]

CCCCCCC(=O)OCC
inactive: [1] | [2] | [3] | [5] | [6] | [9] | [8]
active: [4] 33.1 µM

Cc1cccc(Nc2cc(Cl)nc(SCC(=O)O)n2)c1C
active: [4] 50 µM | [8] 50 µM
inactive: [2] | [3] | [5] | [6] | [10] | [9]

Cc1cc(=O)[nH]c(=S)[nH]1
inactive: [1] | [2] | [3] | [5] | [6] | [9] | [8]
active: [4] 50 µM

Cc1nc(-c2ccc3c(c2)CCN(CCC2CCC(NC(=O)/C=C/c4ccc(F)cc4)CC2)CC3)no1 (configuration not stated)
inactive: [2] | [3] | [5] | [6] | [9] | [8]
active: [4] 23.2 µM | [10] 0.248 µM

CCOc1ccc2c(c1)C(C)=CC(C)(C)N2
active: [4] 17.5 µM | [8] 5.26 µM
inactive: [2] | [3] | [5] | [6] | [10] | [7] | [9]

CCCCCCCCCCCCCO
inactive: [1] | [2] | [3] | [4] | [5] | [6] | [9] | [8]

Cc1ccc(N(C)C)cc1
active: [4] 22.6 µM
inactive: [1] | [2] | [3] | [5] | [6] | [9] | [8]

O=C(N[C@@H](Cc1ccccc1)[C@@H](O)C(=O)N1C[C@@H](O)[C@@H](O)C1)c1cc2cc(Cl)ccc2[nH]1
inactive: [1] | [2] | [3] | [5] | [6] | [9]
active: [4] 50 µM | [8] 9.92 µM

O=C(OCCCCCOC(=O)c1ccccc1)c1ccccc1
inactive: [2]
active: [1] 2.78 µM | [3] 0.503 µM | [4] 1.18 µM | [5] 0.228 µM | [6] 1.19 µM | [9] 0.14 µM | [8] 0.27 µM

COc1ccc(C)cc1N
inactive: [2] | [3] | [4] | [5] | [6] | [10] | [9] | [8]

C1CCC(SSC2CCCCC2)CC1
active: [4] 50 µM
inactive: [1] | [2] | [3] | [5] | [6] | [9] | [8]

Cc1cccc([N+](=O)[O-])c1C
inactive: [1] | [2] | [3] | [4] | [5] | [6] | [9] | [8]
